Assay results: the supplement of paper PMC6555819

Columns and labels:
Assay in all cases: PBM binding z-score (relative to random genomic background probes); higher = stronger binding; sequences stand for … in GC…GCGATTGACAGCGTAGAATGAAGG
[1] = test system: FXR:RXRa (NR concentration 270 nM, RXRa partner concentration 90 nM)
Summary of the method: (§1)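 Probes were double-stranded and carried 34-nt variable regions with direct-repeat seeds, single-nucleotide variants, half-site ablations and random human genomic background sequences, printed on custom Agilent 4×180K protein-binding microarrays. Arrays were incubated 1 h with ligand-free nuclear receptor dimers in PBS pH 7.4, 2% milk, 0.02% Triton X-100, 1 mM DTT, 0.2 mg/mL BSA and 0.4 mg/ml salmon testes DNA. Antibodies against each partner (one per run) detected binding, and scanned fluorescence was regression-normalized. Binding z-scores use the random background probes as reference.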

[2] = test system: LXRa:RXRa (NR concentration 270 nM, RXRa partner concentration 90 nM)
Summary of the method: as §1

[3] = test system: LXRa homodimer (NR concentration 270 nM)
Summary of the method: as §1

[4] = test system: LXRb:RXRa (NR concentration 270 nM, RXRa partner concentration 90 nM)
Summary of the method: as §1

[5] = test system: LXRb homodimer (NR concentration 270 nM)
Summary of the method: as §1

[6] = test system: PPARa:RXRa (NR concentration 270 nM, RXRa partner concentration 90 nM)
Summary of the method: as §1

[7] = test system: PPARg:RXRa (NR concentration 180 nM, RXRa partner concentration 90 nM)
Summary of the method: as §1

[8] = test system: PPARg:RXRa 270nM:90nM, anti-RXR (NR concentration 270 nM, RXRa partner concentration 90 nM)
Summary of the method: as §1

[9] = test system: PPARg:RXRa 30nM:10nM, anti-RXR (NR concentration 30 nM, RXRa partner concentration 10 nM)
Summary of the method: as §1

[10] = test system: PPARg:RXRa 90nM:30nM, anti-RXR (NR concentration 90 nM, RXRa partner concentration 30 nM)
Summary of the method: as §1

| Sequence | PBM binding z-score [1] | PBM binding z-score [2] | PBM binding z-score [3] | PBM binding z-score [4] | PBM binding z-score [5] | PBM binding z-score [6] | PBM binding z-score [7] | PBM binding z-score [8] | PBM binding z-score [9] | PBM binding z-score [10] |
| --- | --- | --- | --- | --- | --- | --- | --- | --- | --- | --- |
| AATACAGGGTCATCGTAGGCCAGATTACGCACAG | 7.31 | 6.79 | 2.75 | 4.95 | 1.56 | 5.92 | 6.61 | 6.1 | 3.14 | 4.89 |
| CTCGAAAGGTAGTGCTCAGGTGAGTATACCAAAC | -0.118 | -0.487 | -0.334 | -0.319 | -0.503 | -0.373 | -0.362 | -0.344 | -0.375 | -0.618 |
| TGAATGAGGTTACAGATCAGGGAACGTGGCGTCG | 1.82 | 1.45 | -0.368 | 0.694 | 0.104 | 2.94 | 2.65 | 3.06 | 1.45 | 2.65 |
| TGTGCTAGGTCAGTTGGTCAGCTAACGAGCTGCC | 0.928 | 0.621 | -0.546 | -0.0513 | 0.565 | 1.23 | 0.656 | 1.19 | -0.306 | 0.746 |
| AATACCGGGTCACTAGGCCAGAGTAGGTACGAAT | 4.09 | 3.51 | 0.369 | 2.69 | 0.134 | 5.09 | 6.97 | 5.93 | 2.96 | 4.9 |
| TCTTGTAGATCAACAGGAGCTTAAGAAAGATCGA | -0.438 | -0.744 | -1.18 | -0.366 | -0.825 | 0.0739 | -0.318 | 0.847 | 2.14 | 1.43 |
| TAGCCTAGGTCAGATCCGGCCAGTATACGCTATA | 1.78 | 1.41 | -0.272 | 1.05 | -0.172 | 1.69 | 0.79 | 0.773 | -0.199 | 0.368 |
| AATACAGGGTCATCGTAGGCCAGACTACGCACAG | 7.17 | 6.52 | 2.16 | 5.02 | 1.46 | 6.05 | 6.77 | 6.04 | 2.96 | 4.83 |
| CGTCCAAGGTCAATGCTAAGTCAGTGAAAGCATT | 6.87 | 4.59 | 0.722 | 3.58 | 0.637 | 4.73 | 3.59 | 4.12 | 0.983 | 2.55 |
| CCTAGCAGGCCAATCTGGGTCACTCAGGGCTTGA | 0.175 | 0.973 | -0.637 | 0.336 | -1.06 | 2.61 | 1.81 | 2.15 | -0.232 | 1.52 |
| CTCGAAAGCTCGTGCTCAGGTGAGTATACCAAAC | -0.575 | -0.866 | -0.669 | -0.84 | -0.65 | -0.803 | -0.599 | -0.812 | -0.841 | -0.913 |
| GCTTACGGGTCAAAGGATATAGCATGAATAGAAT | 5.93 | 3.75 | -0.261 | 3.44 | 0.261 | 5.37 | 5.87 | 5.9 | 3.29 | 5.26 |
| CTCGAAAGGTCGGTTGAGGGGAGTATACGGATAA | 2.57 | 1.35 | -0.151 | 1.35 | 0.377 | 2.39 | 0.359 | 0.861 | -0.0851 | 0.567 |
| GGAACGAGGGCAAATTGATAGCAGAGTTTGATGG | 0.902 | 0.348 | -0.101 | 0.452 | -0.144 | 1.73 | 1.16 | 0.944 | 0.134 | 0.629 |
| ACTATTAGTTGAATTAGGGCAACCGATACGACGC | 0.466 | -0.0406 | 0.224 | -0.00259 | 0.376 | 1.19 | 1.47 | 1.12 | 0.71 | 1.04 |
| AGAACGAGGGCAATGAGTTGATAGCACGGGTGGC | 0.227 | 0.258 | -0.336 | -0.187 | -0.464 | 1.14 | 1.4 | 0.948 | 0.0396 | 0.43 |
| ATCTCTAGGTAAAGTGCAGTGAAAGATCGATAGA | 0.236 | 0.336 | -0.00202 | -0.0786 | 0.221 | 0.525 | 0.843 | 2.05 | 0.6 | 1.67 |
| CCAACTGGGCCATTCAGAGGTCATTGATCATATG | 3 | 4.24 | 6.53 | 3.67 | 0.435 | 3.9 | 2.89 | 3.16 | 0.622 | 2.16 |
| ACTTACGAGTCAACGAGGTTATAGCACGCGTATA | 0.899 | 1.12 | 0.413 | 1.26 | 0.307 | 1.73 | 0.967 | 0.553 | 0.564 | 0.254 |
| TCATATAGGTAAATGCTAGGTGAAGGTCCGATCT | 0.907 | 0.779 | 0.342 | 0.347 | 0.0631 | 1.29 | 0.837 | 2.13 | 3.86 | 2.91 |
| ACTATCAGTTGACTTAGGGCAACCGATACGACGC | 0.0979 | 0.0623 | 0.0822 | -0.0416 | 0.543 | 0.113 | 0.908 | 0.0453 | 0.141 | 0.385 |
| GCTCGGAGGACAGGGTCAGAGCTTTGTCCGTAGA | 1.13 | 0.858 | -0.746 | 0.906 | -1.08 | 2.62 | -0.204 | 0.469 | -0.854 | 0.00374 |
| CCTACTGGGCCTAGGTCATTGATCAGTCAAAGCA | 0.983 | 1.42 | 0.403 | 1.31 | -0.469 | 1.77 | 0.62 | 1.47 | -0.181 | 1.03 |
| GCTTGTAGATCAATGTTAAGAAAGACTAAGCTAA | -0.421 | -0.43 | -0.434 | -0.517 | -0.377 | -0.584 | -0.00589 | -0.385 | -0.425 | -0.416 |
